The list shows a part of the results. Inconclusive results are not listed. Activity calls are given as the source filed them. Calls follow the shape of the dose curve; as a rule, active = well fitted inhibition curve with a large enough effect in the main read-out, with a control signal flat; inconclusive = small, poorly fitted or top-dose-only effect, or a change in a side signal; inactive = no such curve, though single readings can be large or run the other way.

In this assay the target is Caspase-1 (Homo sapiens) (UniProt P29466). Description: Confirmation Concentration-Response Assay for Allosteric/Competitive Inhibitors of Caspase-1. The note with it: purified caspase-1, fluorogenic substrate cleavage; series mostly up to 57.5 µM. The text has this:
NIH Molecular Libraries Screening Centers Network [MLSCN]
NIH Chemical Genomics Center [NCGC]
PI Name: Dr. James Wells,
Dr. Enrique Perez-Paya, Dr.Janice Williams, Dr. Dennis Wolan, a person
The caspases (Cysteine Aspartyl Protease) comprise a related family of 14 dimeric proteases that are critical mediators of apoptosis (programmed cell death) and inflammation. The caspases represent an important class of drug targets for stroke, ischemia, cancer and inflammatory diseases. […] One goal of this project was to identify compounds that act as allosteric inhibitors via stabilizing the procaspase form of the enzyme. […]
The biochemical assay was configured using purified caspase 1 at a high enzyme concentration to promote formation of the homodimers and thus facilitate the identification of allosteric inhibitors. […] After initiation of the assay with substrate the plates were rapidly read using an automated robotic system (Kalypsys, Inc.) to maintain consistent timing. […] Product formation was also measured after 1 hour. […]
Caspase 1 was prepared in buffer (50 mM HEPES pH 7.5, 50 mM KCl, 200 mM NaCl, 10 mM DTT, 0.1% CHAPS) at a concentration of 66.6 nM and 3 uL was dispensed to all wells using black solid Kalypsys 1536-well plates. […] The plates were then exposed using 405 nm excitation/520 nm emission filters for 4 sec and read at 20 sec intervals for 3 min. […]
For the molecule `Cc1nc2c(C(=O)NCc3ccc4c(c3)OCO4)c[nH]n2c(=O)c1Cc1ccccc1F`, the result was inactive.

Source of the values: PubChem BioAssay AID896 (National Center for Advancing Translational Sciences (NCATS), 2007).
